High-throughput results from PubChem.
rTrxR1 inhibitor = blocks rat thioredoxin reductase 1; O89049; recombinant rTrxR1, NADPH fluorescence consumption, selenite substrate; Potency, µM (top dose mostly 114 µM), hits mostly inhibitors; 390,000 tested, 1% active; further: nearly all actives have a fitted effect of over 65% in size
Target sequence (O89049 whole entry, looked up): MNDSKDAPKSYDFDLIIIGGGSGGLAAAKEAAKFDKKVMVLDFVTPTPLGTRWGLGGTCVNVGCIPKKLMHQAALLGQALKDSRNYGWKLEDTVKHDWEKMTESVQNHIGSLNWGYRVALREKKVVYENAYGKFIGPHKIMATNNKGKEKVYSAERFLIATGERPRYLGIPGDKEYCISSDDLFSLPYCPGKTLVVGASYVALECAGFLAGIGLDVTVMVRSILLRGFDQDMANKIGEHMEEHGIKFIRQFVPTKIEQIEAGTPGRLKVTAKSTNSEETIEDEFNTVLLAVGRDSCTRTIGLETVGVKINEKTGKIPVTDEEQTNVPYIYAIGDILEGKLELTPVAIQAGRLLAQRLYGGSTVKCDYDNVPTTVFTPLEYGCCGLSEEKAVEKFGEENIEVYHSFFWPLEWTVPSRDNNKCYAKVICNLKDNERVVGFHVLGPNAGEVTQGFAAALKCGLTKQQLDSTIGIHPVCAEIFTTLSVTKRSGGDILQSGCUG
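Rat TrxR1 (90 nM in the dispensed reagent) was pre-reduced with 400 uM NADPH for 5 min at room temperature, then incubated with compound for 15 min. After 400 uM selenite was added, NADPH fluorescence (Ex 340/Em 450 nm) was followed for 8 min.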
Akt phos inh = Akt phosphorylation inhibition; activity change, % for hits at 50 µM; 360,000 tested, 0.32% active; Neuro2A IGF-stimulated pAkt S473 HTRF, 20 min; hits give low values; AID 651550; in the data active means activity change below about -80%; inconclusive means mostly about -51% to -80%
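Neuro2A cells in DMEM with 0.5% FBS, overnight at 37 deg C, given compound at single 50 µM final, then IGF (6 nM final) for 20 min at 37 deg C. Lysed; phospho-Akt Ser473 by HTRF after 24 h, 665/615 ratio.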
TrxR1 substrate = is turned over as a substrate by rat TrxR1 | Potency, µM (titrated, usually from 114 µM) | purified TrxR1 substrate turnover, NADPH consumption readout | AID 588456 | 390,000 tested, 0.01% active; further: nearly all actives have a fitted effect of over 50% in size
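Rat TrxR1, dispensed at 90 nM, was prereduced with 400 uM NADPH (final) for 5 min at ~22 deg C, then incubated with compound 15 min before 400 uM selenite. A first-read NADPH fluorescence drop versus no-compound background flagged substrates.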
N370S GC = N370S glucocerebrosidase modulation, Gaucher chaperone candidate; P04062; N370S GC spleen homogenate, 4MU-glucoside fluorescence; Potency, µM (doses to about 59.4 µM), most hits filed as inhibitors; 330,000 tested, 0.092% active; AID 2101
A-T KAP1 phos = potential ataxia-telangiectasia treatment | F2112 A-T fibroblasts, KAP-1 phosphorylation AlphaLISA; neocarzinostatin DNA damage 30 min before lysis | 320,000 tested, 0.19% active | Potency, µM (top dose mostly 57.5 µM), actives largely listed as activators | AID 485349; further: nearly all actives have a fitted effect of over 45% in size
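ATM-like activity read as KAP-1 phosphorylation via AlphaLISA donor/acceptor antibody pairs after lysis and 6 hr at 25C. Cells were ATM-null patient fibroblasts (F2112, hTERT), dosed 60 min, then exposed to the DSB inducer NCS for 30 min.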
Pin1 inh = inhibitors of human Pin1. Q13526. Pin1 FP peptide displacement, HiFluor488, 10 min. Potency, µM (series often up to 115 µM), actives largely listed as inhibitors. 390,000 tested, 0.009% active. AID 504891; active means well fitted inhibition curve with a large enough effect in the polarisation, with a control signal flat, not every such curve was filed as active; inconclusive means small, poorly fitted or top-dose-only effect, or effect the other way, or a change in a side signal; inactive means no such curve, though single readings can be large or run the other way; the % refers to the polarisation
Target sequence (Q13526 whole entry, looked up): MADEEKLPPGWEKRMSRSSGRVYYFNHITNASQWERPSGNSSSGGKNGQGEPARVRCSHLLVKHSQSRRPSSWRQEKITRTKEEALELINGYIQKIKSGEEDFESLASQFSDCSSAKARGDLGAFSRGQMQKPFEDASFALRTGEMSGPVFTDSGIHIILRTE
Hits are given with their value; . = inactive; ? = inconclusive; / = no result given; [ ] = remark or other dose. Most compounds without a hit are left out; they make up all but 1.4% or so of the library. Unless noted, the call rests on the fitted dose curve; in most records, active means well fitted curve in the direction sought with a large enough effect; inconclusive means small, poorly fitted or top-dose-only effect, or another doubt; inactive means no such curve, though single readings can be large; an effect the other way counts as inactive or inconclusive.

SMILES | rTrxR1 inhibitor | Akt phos inh | TrxR1 substrate | N370S GC | A-T KAP1 phos | Pin1 inh
CC(=O)c1ccc(N2CCN(S(=O)(=O)c3ccc(-c4coc(C)n4)cc3)CC2)cc1 | . | / | . | / | / | .
CC(C)(C)c1ccc(S(=O)(=O)/C=C\C#N)cc1 | / | / | / | . | / | /
O=C(COC(=O)C1COc2ccccc2O1)NC(=O)NC1CCCC1 (stereo not given) | . | -97.6% | . | . | . | .
Cc1ccc(NC(=O)CN(C)Cc2cc(=O)n3ccsc3n2)cc1 | . | . | . | . | 13µM | .
COC(=O)c1ccc(C2Nc3ccc(/C(C)=N/NC(=O)C(OC)c4ccccc4)cc3C3C=CCC32)cc1 (stereo not given) | 22.4µM | . | . | . | . | ?
COc1ccc2nc(-c3cccc(F)c3)sc2c1 | / | / | / | / | / | .
CCCCCCCC(=O)N/N=C/c1ccc([N+](=O)[O-])o1 | ? | . | . | . | . | .
COc1cc(/C=C2/C(=O)ON=C2c2ccccc2)ccc1O | 12.6µM | . | . | . | . | .
CC(C)CCN(C(=O)CNC(=O)c1cccs1)C(C(=O)NC1CCCCC1)c1cccnc1 (stereo not given) | . | . | . | . | 17.8µM | .
CCOC(=O)C1=C(c2ccccc2)Nc2ncnn2C1c1ccc(C(=O)O)cc1 (stereo not given) | . | . | . | . | . | .
Oc1cccc2c(CC(O)c3c[nH]c4ccccc34)ccnc12 (stereo not given) | . | / | . | / | / | /
COc1cccc(C(=O)N2c3nc(-c4ccco4)nn3C3(CCCCC3)[C@@H]3CCCC[C@@H]32)c1 | 8.9µM | / | . | / | / | .
CC(C)n1c2ccccc2c2nc3ccccc3nc21 | . | . | . | . | 35µM | .
O=C(CN1CCCCCCC1)N/N=C/c1ccc([N+](=O)[O-])o1 | ? | . | . | . | . | .
O=C(Nc1ccc2nc3n(c(=O)c2c1)CCCCC3)c1c(F)ccc([N+](=O)[O-])c1F | 50.1µM | . | . | . | . | .
Cc1oc2c(c(C)cc3oc(=O)c(CC(=O)NCC(=O)NCC(=O)O)c(C)c32)c1C | / | / | / | . | 5.62µM | /
CCOC(=O)/C=C/C(=O)OCC(=O)Nc1c(Cl)cccc1Cl | 50.1µM | . | . | . | . | .
C#CCOCCOCCOCCNc1nc(N2CCN(C(=O)[C@H]([C@@H](C)CC)n3cc([C@@H](N)Cc4ccc(O)cc4)nn3)CC2)nc(N2CCN(C(=O)[C@H](CCCCN)n3cc([C@@H](N)C(C)CC)nn3)CC2)n1 (stereo not given in full) | . | . | . | . | . | .
CC(C)NC(=O)CCN1C(=O)c2ccccc2Sc2ncccc21 | . | . | . | . | . | .
CC(c1ccccc1)C1CC(=O)N(Cc2ccco2)C1=O (stereo not given) | 40µM | . | . | . | . | .
CCOC(=O)/C=C/C(=O)Nc1nccs1 | 50.1µM | . | . | . | . | .
S=C(NCC1CCCO1)N1CCN(c2ccccc2)CC1 (stereo not given) | . | . | . | . | . | .
O=C(Nc1nccs1)c1cccc(N2C(=O)c3cccc4c([N+](=O)[O-])ccc(c34)C2=O)c1 | . | -109% | . | . | / | ?
Cc1nc(S(=O)(=O)c2ccc(Cl)cc2)c(NCc2ccccc2)o1 | 45µM | . | . | . | . | .
CCOC(=O)c1ccc2c(c1)N(Cc1cccc(C(F)(F)F)c1)C(=O)c1ccccc1S2(=O)=O | . | / | . | / | / | .
SMILES | rTrxR1 inhibitor | Akt phos inh | TrxR1 substrate | N370S GC | A-T KAP1 phos | Pin1 inh
Cc1cc2ccccc2c[n+]1CC(=O)c1ccc(F)cc1 | . | / | . | / | / | /
NC(=O)C1CCN(c2ncnc(-c3ccc4c(c3)OCCCO4)n2)CC1 | / | / | / | / | / | .
COC(=O)c1oc2ccc(Br)cc2c1NC(=O)CN1CCN(C)CC1 | . | -115% | . | / | / | .
COc1cc(C=C2C(=O)c3ccccc3C2=O)ccc1O | . | . | . | . | . | .
Cc1nn(C)c(C(=O)Sc2ccccc2)c1[N+](=O)[O-] | ? | . | . | . | . | .
COc1ccc(CCNC(=O)c2cccc(Nc3nc4ccccc4nc3-n3nc(C)cc3C)c2)cc1OC | . | / | . | / | / | .
CCOC(=O)c1c(C)n(C(=O)c2ccco2)c(=O)n1C(=O)c1ccco1 | 40µM | . | . | . | . | .
Oc1ccc2ccccc2c1CNc1cnc2ccccc2c1 | 11.2µM | . | . | . | . | .
Cc1ccccc1N1C(=O)c2sc3nc4c(c(=O)n3c2C1=O)CCC4 | 8.9µM | . | . | . | . | ?
COc1ccc(OC)c(S(=O)(=O)NCC(c2cccs2)S(=O)(=O)c2ccc(F)cc2)c1 (stereo not given) | 3.16µM | / | . | / | / | .
O=C(O)Cc1csc2ccccc12 | . | -126% | . | . | . | .
C#CCOCCOCCOCCNc1nc(N2CCN(C(=O)[C@H](Cc3cc4ccccc4[nH]3)n3cc(C(N)CC(C)C)nn3)CC2)nc(N2CCN(C(=O)[C@H](CCC(=O)O)n3cc(C(N)[C@H](C)CC)nn3)CC2)n1 (stereo not given in full) | ? | . | . | . | . | .
CCOC(=O)c1c(SC)n(-c2ccccc2)c(=S)n(-c2ccccc2)c1=O | . | . | . | . | . | .
Cc1ccc(NC(=O)CCc2c(C)nc3ncnn3c2C)cc1Cl | . | / | . | / | / | .
O=C(NC(=S)Nc1ccc(Cl)c(C(=O)O)c1)c1cccc(COc2ccccc2)c1 | 71µM | . | . | . | . | .
COc1ccc(O)c(-c2nc3ccccc3c(=O)n2Cc2ccccc2)c1 | / | / | / | / | / | .
Cc1c(Cl)cccc1-n1nnc(-c2nc(-c3ccc4c(c3)OCO4)no2)c1C | . | / | . | / | / | .
COC(=O)CSc1[nH]c2ccc(Br)cc2c1[N+](=O)[O-] | 11µM | . | . | . | . | .
CCNC(=O)COC(=O)c1cc(-c2ccco2)nc2ccccc12 | 11µM | . | . | . | . | ?
O=C(CCN1C(=O)c2ccccc2C1=O)Nc1sc2c(c1C(=O)NCc1ccco1)CCCC2 | 20µM | . | . | . | . | .
CCCCN1C(=O)C(O)(CC(=O)c2ccc(CC)cc2)c2cc(Br)ccc21 (stereo not given) | . | / | . | / | / | .
O=c1c(C/C=C/c2ccccc2)c(O)nc2n1CCCS2 | ? | . | . | . | . | .
N#C/C(=C\c1ccc([N+](=O)[O-])o1)C(=O)Nc1ccc(F)cc1 | 3.16µM | . | . | . | . | ?
Cc1ccc(C)c(OCc2cc(C(=O)N3CCN(C(=O)c4ccco4)CC3)no2)c1 | ? | . | . | . | . | .
N#C/C(=C\c1cc(Br)ccc1F)C(=O)NC1CC1 | 20µM | . | . | . | . | .
SMILES | rTrxR1 inhibitor | Akt phos inh | TrxR1 substrate | N370S GC | A-T KAP1 phos | Pin1 inh
CCn1c(COc2ccc(C)cc2)nnc1SCC(=O)Nc1ccc2c(c1)OCCO2 | . | -108.2% | . | . | . | .
Cc1cc(=O)n2nc(N3CCC(C(=O)Nc4ccc(Br)c(C)c4)CC3)sc2n1 | . | / | . | / | / | .
O=C(c1ccc(Br)o1)N1CCN(C/C=C/c2ccccc2)CC1 | . | -109% | . | . | . | .
COc1ccc2c(C)c(CC(=O)N3CCN(C(=O)C4COc5ccccc5O4)CC3)c(=O)oc2c1C (stereo not given) | . | . | . | . | . | .
Cc1noc2c1C(c1ccc(N(C)C)cc1)C1=C(CC(C)(C)CC1=O)N2 (stereo not given) | 50.1µM | . | . | . | . | .
CCOC(=O)c1cc2c(=O)n3ccccc3nc2n(Cc2ccco2)c1=NC(=O)c1cccc(Br)c1 | 4µM | / | . | / | / | ?
COc1cc(-c2nc(S(=O)(=O)c3ccc(C)cc3)c(N(C)C)o2)cc(OC)c1OC | . | . | . | . | . | .
